Measurements: PubChem BioAssay (NCATS)
Results filed as inconclusive are left out. Entries that show only a call come without a potency. The source made the active and inactive calls. Unless noted, the call rests on the fitted dose curve; in most records, active means well fitted curve in the direction sought with a large enough effect; inconclusive means small, poorly fitted or top-dose-only effect, or another doubt; inactive means no such curve, though single readings can be large; an effect the other way counts as inactive or inconclusive.

Legend:
[1] = target: Catechol O-methyltransferase (Homo sapiens) (UniProt P21964); assay: Confirmatory Screen for Target Class Profiling of Small Molecule Inhibitors of Methyltransferases (AID 1745852; calls by dose curve; further: potency means the concentration at half of the fitted maximal effect); settings: MTase-Glo luminescence, SAH detection, recombinant enzyme; measured here: COMT max response; stronger effect = lower value
Sequence of Catechol O-methyltransferase (Homo sapiens) (P21964 whole entry, looked up): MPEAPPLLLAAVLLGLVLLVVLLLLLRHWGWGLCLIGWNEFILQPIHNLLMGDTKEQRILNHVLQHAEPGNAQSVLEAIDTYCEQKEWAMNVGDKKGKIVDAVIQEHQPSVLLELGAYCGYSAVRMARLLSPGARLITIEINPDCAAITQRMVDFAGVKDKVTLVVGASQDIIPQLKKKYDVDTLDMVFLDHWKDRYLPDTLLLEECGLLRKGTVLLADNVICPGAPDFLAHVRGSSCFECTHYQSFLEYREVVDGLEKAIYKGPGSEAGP

[2] = target: Guanidinoacetate N-methyltransferase (Homo sapiens) (UniProt Q14353); assay: as above; settings: MTase-Glo luminescence, SAH detection, recombinant enzyme; activity change, negative = inhibition: at 57.3 µM (top of the series) unless noted; series mostly up to 57.3 µM
[3] = target: Nicotinamide N-methyltransferase (Homo sapiens) (UniProt P40261); assay: as above; settings: MTase-Glo luminescence, SAH detection, recombinant enzyme; measured here: NNMT max response; stronger effect = lower value
Sequence of Nicotinamide N-methyltransferase (Homo sapiens) (P40261 whole entry, looked up): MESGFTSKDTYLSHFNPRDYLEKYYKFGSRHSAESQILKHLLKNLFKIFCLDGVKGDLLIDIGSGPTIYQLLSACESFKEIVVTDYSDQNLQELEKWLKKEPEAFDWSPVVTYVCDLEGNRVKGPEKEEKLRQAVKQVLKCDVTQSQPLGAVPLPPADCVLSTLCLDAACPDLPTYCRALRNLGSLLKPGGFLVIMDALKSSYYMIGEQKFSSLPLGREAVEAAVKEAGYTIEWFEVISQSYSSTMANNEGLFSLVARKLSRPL

[4] = target: Phenylethanolamine N-methyltransferase (Homo sapiens) (UniProt P11086); assay: as above; settings: MTase-Glo luminescence, SAH detection, recombinant enzyme; measured here: PNMT max response; stronger effect = lower value
Sequence of Phenylethanolamine N-methyltransferase (Homo sapiens) (P11086 whole entry, looked up): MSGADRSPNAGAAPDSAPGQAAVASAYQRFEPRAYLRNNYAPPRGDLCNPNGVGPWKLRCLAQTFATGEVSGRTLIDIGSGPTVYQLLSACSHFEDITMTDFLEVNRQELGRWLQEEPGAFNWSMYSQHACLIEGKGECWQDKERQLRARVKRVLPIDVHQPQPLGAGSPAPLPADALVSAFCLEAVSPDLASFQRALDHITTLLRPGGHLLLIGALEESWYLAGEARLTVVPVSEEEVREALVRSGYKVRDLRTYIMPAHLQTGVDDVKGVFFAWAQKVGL

[5] = target: Glutathione peroxidase 1 (Homo sapiens) (UniProt P07203); assay: Primary qHTS Assay for Inhibitors of Recombinant Selenoprotein Glutathione Peroxidase 1 (GPX1) (AID 1845191); settings: recombinant GPX1, GR-coupled NADPH fluorescence, 15 min; series mostly up to 48.8 µM; further: nearly all actives have a fitted effect of over 65% in size
Sequence of Glutathione peroxidase 1 (Homo sapiens) (P07203 whole entry, looked up): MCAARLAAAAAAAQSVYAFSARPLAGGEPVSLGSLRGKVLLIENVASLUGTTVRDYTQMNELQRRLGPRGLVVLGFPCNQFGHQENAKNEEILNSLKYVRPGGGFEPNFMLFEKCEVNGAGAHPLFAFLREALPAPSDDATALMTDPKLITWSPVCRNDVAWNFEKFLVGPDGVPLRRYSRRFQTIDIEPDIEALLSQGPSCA
In short: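 GR-coupled assay: compounds preincubated 30 min at room temperature with GPX1, then reaction started with CHP; final 10 nM GPX1, 1 mM GSH, 0.5 mM CHP, 0.5 mM NADPH, 100 nM GR, 0.01% BSA, pH 7.5 Tris buffer. NADPH fluorescence (340/450 nm) read at 0 and 15 min.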

[6] = target: Phospholipid hydroperoxide glutathione peroxidase GPX4 (Homo sapiens) (UniProt P36969); assay: Primary qHTS Assay for Inhibitors of Recombinant Selenoprotein Glutathione Peroxidase 4 (GPX4) (AID 1845192); settings: recombinant GPX4, GR-coupled NADPH fluorescence, 15 min; series mostly up to 50 µM; further: nearly all actives have a fitted effect of over 65% in size; further: potency means the concentration at half of the fitted maximal effect
Sequence of Phospholipid hydroperoxide glutathione peroxidase GPX4 (Homo sapiens) (P36969 whole entry, looked up): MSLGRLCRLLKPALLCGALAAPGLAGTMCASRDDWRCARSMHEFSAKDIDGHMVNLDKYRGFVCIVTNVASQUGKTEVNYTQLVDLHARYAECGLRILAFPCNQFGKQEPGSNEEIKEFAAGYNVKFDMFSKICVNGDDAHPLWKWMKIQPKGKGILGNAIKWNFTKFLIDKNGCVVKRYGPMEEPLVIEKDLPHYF
In short: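 GR-coupled assay: recombinant GPX4 preincubated 30 min with compound at room temperature; final 200 nM GPX4, 1 mM GSH, 0.5 mM cumene hydroperoxide, 0.5 mM NADPH, 100 nM GR, 0.01% BSA, pH 7.5 Tris. NADPH fluorescence (340/450 nm) read at 0 and 15 min.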

[7] = target: Luciferin 4-monooxygenase (Photinus pyralis) (UniProt P08659); assay: Primary firefly luciferase (FLuc) qHTS assay for identification of artifact compounds. (AID 1845220); settings: purified firefly luciferase, luminescence, 5 min; series mostly up to 54.1 µM; further: nearly all actives have a fitted effect of over 60% in size; further: potency means the concentration at half of the fitted maximal effect
In short: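 Enzymatic FLuc inhibition assay: compounds pre-exposed to luciferin/ATP (10 uM each) for 15 min, then purified P. pyralis enzyme at 10 nM added. Read-out: luminescence at 5 min.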

[8] = Primary fluorescence-based thiol-reactive (MSTI) qHTS assay for identification of artifact compounds. (AID 1845221); settings: MSTI thiol-reactivity probe, 1 h; series mostly up to 53.8 µM; further: nearly all actives have a fitted effect of over 65% in size; further: potency means the concentration at half of the fitted maximal effect
In short: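 First, 4 uM MSTI in 2% DMSO/PBS pH 7.4 was dispensed; next, compounds were added; then plates sat 1 h at room temperature without light. Finally, emission at 598 nm was recorded.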

[9] = Primary redox qHTS assay for identification of artifact compounds. (AID 1845223); settings: Amplex Red/HRP redox cycling with DTT, fluorescence; series mostly up to 53.8 µM; further: potency means the concentration at half of the fitted maximal effect
In short: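 Amplex Red (25 uM) and HRP (250 mU/mL) in HBSS, with compounds for 15 min, then 250 uM DTT for 30 min, room temperature, dark. Fluorescence 525/598 nm read; normalized to DMSO and 10 uM DA3003; Hill fit.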

[10] = tested on: Nanoluciferase (engineered Oplophorus gracilirostris luciferase); assay: Primary Nanoluciferase (NLuc) qHTS assay for identification of artifact compounds. (AID 1845222); settings: NLuc-conditioned medium, Nano-Glo luminescence, 5 min; series mostly up to 54.1 µM;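 further: NLuc secreted into diluted conditioned medium of S16 cells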
In short: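 S16 cell supernatant NLuc, 1:55; cpds qHTS; 15 min RT dark; Nano-Glo substrate 1:100, 5 min; luminescence; Hill fit of % inhibition.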

[11] = Viability counterscreen for antagonist of constitutive androstane receptor (CAR) against the NCATS DSHEA and TCM libraries (AID 1794837); settings: CAR reporter cell line viability counterscreen, qHTS; series mostly up to 40 µM;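 further: compound exposure lasted 24 h before viability reading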
In short: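 Viability was measured by CellTiter-Fluor fluorescence (405/540 nm, 1 hr) in HepG2-CYP2B6-hCAR cells. Cells were co-treated 24 hr with 48 uM CITCO (final), antagonist mode, and test substances.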

[12] = Viability counterscreen for agonist of constitutive androstane receptor (CAR) against the NCATS DSHEA and TCM libraries (AID 1794838); settings: HepG2 cell viability counterscreen, CAR agonist assay, co-treated with 0.75 µM CAR antagonist; series mostly up to 40 µM;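 further: HepG2 cells with CYP2B6 reporter and hCAR plus 0.75 µM PK11195 antagonist; cells exposed to compound for 24 h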
In short: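 Cell viability, from CellTiter-Fluor fluorescence (405/540 nm), was scored after a 24 h, 37C exposure of HepG2 cells carrying CYP2B6 reporter and hCAR to test substances in presence of 0.75 uM PK11195.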

[13] = HepG2 viability counterscreen (readout 2: ATP content) against the NCATS DSHEA and TCM libraries (AID 1794840); settings: ATP content luminescence; series mostly up to 27.3 µM;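 further: HepG2 cells exposed to substances for about 24 h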
In short: (§1)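 Readout 1: cellular protease activity, GF-AFC substrate (25 uM final, 30 min, fluorescence 380/510 nm). Readout 2: ATP content by CellTiter-Glo luminescence after 30 min at RT. Both follow ~24 h exposure of HepG2 cells (1,000/well) to substances.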

[14] = HepG2 viability counterscreen (readout 1: protease activity) against the NCATS DSHEA and TCM libraries (AID 1794841); settings: qHTS concentration series; series mostly up to 27.3 µM;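 further: cells exposed to compounds for about 24 h before the protease read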
In short: as §1

## CC(F)(F)CN1CCOc2c(nn(-c3ccccc3Cl)c2-c2ccc(Cl)cc2)C1=O
[1]
  activity: -4.22%
[2]
  activity change, negative = inhibition: 0.516%
[3]
  activity: -32.3%
[4]
  activity: -3.99%
[5]
  Potency: inactive
[6]
  Potency: inactive
[7]
  Potency: inactive
[8]
  Potency: inactive
[9]
  Potency: inactive

## CN(C)CCCn1cc(C2=C(c3c[nH]c4ccccc34)C(=O)NC2=O)c2ccccc21
[1]
  activity: -45.6%
[2]
  Potency: 27.1 µM (active)
[3]
  activity: -41.3%
[4]
  activity: -44.4%
[5]
  Potency: inactive
[6]
  Potency: inactive
[7]
  Potency: inactive
[8]
  Potency: 0.423 µM (active)
[9]
  Potency: inactive

## C=C1C(=O)OC[C@@H]1C/C=C(\C)CC1CC(C)C(=O)O1 (some centres not stated)
[1]
  activity: -80%
[2]
  activity change, negative = inhibition: -0.246%
[3]
  activity: 0.776%
[4]
  activity: 0.671%
[5]
  Potency: inactive
[6]
  Potency: inactive
[8]
  Potency: 8.44 µM (active)

## CN(C)c1ccc(NC(=O)NS(=O)(=O)c2ccc(Cl)cc2)cc1
[1]
  activity: -53.7%
[2]
  Potency: 27.1 µM (active)
[3]
  activity: -25%
[4]
  activity: -83.5%
[5]
  Potency: inactive
[6]
  Potency: inactive
[8]
  Potency: 1.89 µM (active)
[10]
  Potency: inactive
[9]
  Potency: 3.36 µM (active)

## C/C=C(/C)C(=O)O[C@H]1C=C(CO)C(=O)[C@H](OC(=O)/C(C)=C/CO)[C@H]1C(C)C
[1]
  activity: -55.6%
[2]
  activity change, negative = inhibition: -5.13%
[3]
  activity: -3.04%
[4]
  activity: -1.6%
[5]
  Potency: inactive
[6]
  Potency: inactive
[7]
  Potency: inactive
[10]
  Potency: inactive
[9]
  Potency: inactive

## CC#C[C@@H](CC(=O)O)c1ccc(OCc2cccc(-c3ccc(C(F)(F)F)cc3)c2)cc1
[1]
  activity: -11.2%
[2]
  Potency: inactive
[3]
  activity: -23.8%
[4]
  activity: 3.83%
[5]
  Potency: inactive
[6]
  Potency: 5.7 µM (active)
[8]
  Potency: inactive
[10]
  Potency: inactive
[9]
  Potency: inactive

## CC1(C)CCC(C)(C)c2cc(C#Cc3ccc(C(=O)O)cc3)ccc21
[1]
  activity: -0.825%
[2]
  activity change, negative = inhibition: 0%
[3]
  activity: -63%
[4]
  activity: -5.22%
[5]
  Potency: inactive
[6]
  Potency: inactive
[8]
  Potency: inactive
[10]
  Potency: inactive
[9]
  Potency: inactive

## Cn1cc(-c2ccc(F)c(C(F)(F)F)c2)nc1C1CCN(c2ncnc3[nH]ncc23)CC1
[1]
  activity: 2.12%
[2]
  activity change, negative = inhibition: 1.12% [at 9.47 µM]
[3]
  activity: -37.5%
[4]
  activity: -1.21%
[5]
  Potency: inactive
[6]
  Potency: inactive
[7]
  Potency: inactive
[8]
  Potency: inactive
[9]
  Potency: inactive

## CC(C)(C)c1ccc(C(=O)Nc2cc(Cl)c(Br)cc2C(=O)O)cc1
[1]
  activity: -14%
[2]
  activity change, negative = inhibition: -8.07%
[3]
  activity: -40.5%
[4]
  activity: -22%
[5]
  Potency: inactive
[6]
  Potency: inactive
[7]
  Potency: 6.75 µM (active)
[8]
  Potency: inactive
[10]
  Potency: inactive
[9]
  Potency: inactive

## O=S(=O)(Nc1cc(Cl)c(Oc2cnc3ccccc3c2)c(Cl)c1)c1ccc(Cl)cc1Cl
[1]
  activity: -8.48%
[2]
  Potency: 34.1 µM (active)
[3]
  activity: -47.5%
[4]
  activity: -24%
[5]
  Potency: inactive
[6]
  Potency: inactive
[7]
  Potency: inactive
[8]
  Potency: inactive
[9]
  Potency: inactive

## C=C1C(=O)O[C@@H]2/C=C(\CO)CC/C=C(/C=O)C[C@H](O)[C@@H]12
[1]
  activity: -86.9%
[2]
  activity change, negative = inhibition: -3.06%
[3]
  activity: 4.28%
[4]
  activity: 0.589%
[5]
  Potency: inactive
[6]
  Potency: inactive
[8]
  Potency: 11.9 µM (active)
[10]
  Potency: inactive
[9]
  Potency: inactive

## N#Cc1ccc(COC[C@H]2O[C@@H](n3c(NCc4ccc(Cl)c(Cl)c4)nc4c(N)ncnc43)[C@H](O)[C@@H]2O)cc1
[1]
  activity: -4.68%
[2]
  Potency: 23.5 µM (active)
[3]
  activity: -79.6%
[4]
  activity: -74.2%
[5]
  Potency: inactive
[6]
  Potency: inactive
[7]
  Potency: inactive
[8]
  Potency: inactive
[10]
  Potency: inactive
[9]
  Potency: inactive

## NC(=O)c1ccccc1Nc1ccnc(Nc2cccc(O)c2)n1
[1]
  activity: -4.04%
[2]
  activity change, negative = inhibition: 1.25%
[3]
  activity: -41.1%
[4]
  activity: -7.27%
[5]
  Potency: inactive
[7]
  Potency: inactive
[8]
  Potency: inactive
[10]
  Potency: inactive
[9]
  Potency: inactive

## C=C1C(=O)OC2/C=C(\C)CC/C=C(\C=O)C(OC)C(OC(=O)C(C)CC)C12 (configuration not stated)
[1]
  activity: -70.5%
[2]
  activity change, negative = inhibition: -5.12%
[3]
  activity: -2.69%
[4]
  activity: -0.332%
[5]
  Potency: inactive
[6]
  Potency: inactive
[7]
  Potency: inactive
[10]
  Potency: inactive
[9]
  Potency: inactive

## CCN(CC)CCCCCCNc1cc(OC)cc2c(C)ccnc12
[1]
  activity: -3.27%
[2]
  activity change, negative = inhibition: -0.864%
[3]
  activity: 0.614%
[4]
  activity: 2.1%
[5]
  Potency: inactive
[6]
  Potency: inactive
[7]
  Potency: inactive
[10]
  Potency: inactive

## O=C1NC(=O)C(c2cnc3ccccn23)=C1c1cn2c3c(cc(F)cc13)CN(C(=O)N1CCCCC1)CC2
[1]
  activity: -28.3%
[2]
  activity change, negative = inhibition: -13.3%
[3]
  activity: -51.2%
[4]
  activity: -20.8%
[5]
  Potency: inactive
[6]
  Potency: inactive
[7]
  Potency: inactive
[10]
  Potency: inactive
[9]
  Potency: inactive

## N#Cc1cnc2c(Cl)cc(NCc3cn(CCN4CCCCCC4)nn3)cc2c1Nc1ccc(F)c(Cl)c1
[1]
  activity: -24.8%
[2]
  Potency: 15.2 µM (active)
[3]
  activity: -26.2%
[4]
  activity: -36.9%
[5]
  Potency: inactive
[6]
  Potency: inactive
[7]
  Potency: inactive
[10]
  Potency: inactive
[9]
  Potency: inactive

## C=C1C(=O)O[C@@H]2C3=C(C)CCC[C@]3(C)CC[C@@]12O
[1]
  activity: -87.7%
[2]
  activity change, negative = inhibition: -4.1%
[3]
  activity: -7.46%
[4]
  activity: -3.37%
[5]
  Potency: inactive
[6]
  Potency: inactive
[7]
  Potency: inactive
[10]
  Potency: inactive

## COC(C)(C)CCn1nc(Nc2c(C)cccc2C)c2cnc(Nc3ccc(OCCN4CCCC4)c(F)c3)nc21
[1]
  activity: -6.73%
[2]
  activity change, negative = inhibition: 0%
[3]
  activity: -23.2%
[4]
  activity: -4.06%
[5]
  Potency: inactive
[6]
  Potency: inactive
[7]
  Potency: inactive
[10]
  Potency: inactive
[9]
  Potency: inactive

## COc1cc2nc(N3CCN(C(=O)c4ccco4)C4CCCCC43)nc(N)c2cc1OC (configuration not stated)
[1]
  activity: -2.31%
[2]
  activity change, negative = inhibition: 0%
[3]
  activity: -31.3%
[4]
  activity: 0.0711%
[5]
  Potency: inactive
[6]
  Potency: 22.7 µM (active)
[7]
  Potency: inactive
[10]
  Potency: inactive
[9]
  Potency: inactive

## CC(=O)C1=C(O)C=C2Oc3c(C(C)=O)c(O)c(C)c(O)c3[C@]2(C)C1=O
[11]
  outcome: inactive
[12]
  outcome: inactive
[13]
  outcome: inactive
[14]
  outcome: inactive
